Results on 40 molecules are retold here after PubChem BioAssay (Tox21).

Records with an inconclusive call do not appear. Entries that show only a call come without a potency. A number with no mark means an inactive call. Activity calls are given as the source filed them. Calls come from the whole dose curve; as a rule, active = well fitted activation curve with a large enough effect in the signal ratio in the repeat runs (not every such curve was filed as active); inconclusive = weak or mixed curves; inactive = flat fitted curve, though single readings scatter; the % refers to the signal ratio.

This test is described as follows: qHTS assay to identify small molecule agonists of H2AX (AID 1224845). The following applies: CHO-K1 phospho-H2AX Ser139 HTRF, 3 h; series mostly up to 154 µM. From the text:
National Center for Advancing Translational Sciences [NCATS]
NIH Chemical Genomics Center [NCGC]
U.S. Environmental Protection Agency [EPA]
National Institutes of Environmental Health Sciences [NIEHS]
National Toxicology Program [NTP]
U.S. Food and Drug Administration [FDA]
HTRF phospho-H2AX (Ser139) assay (Cisbio Bioassays, US) enables the quantitative detection of the histone variant H2AX when phosphorylated on serine 139. When double-stranded DNA breaks, either by ionizing radiation or endogenous physiological processes, H2AX becomes phosphorylated at Ser139. This phospho-Ser139 serves as a sensitive biomarker for the detection of such breaks, localizing the site of DNA repair. So, HTRF phospho-H2AX Ser139 is a pertinent assay to study genome stability, the cell cycle, DNA repair, and it serves as a biomarker for cancer, and to understand aging. Wild type CHO-K1 cells were used to identify the inducers of Phospho-H2AX Ser 139 from the Tox21 10K compound collections.
Tox21 Assay Protocol Summary:
The CHO-K1 cells suspended in culture medium containing 10% FBS were dispensed at 1000 cells/ 3 ul/well in 1536-well white wall/solid bottom plates (Greiner Bio-One North America, NC) using a Multidrop Combi (Thermo Fisher Scientific Inc., Waltham, MA). After the assay plates were incubated at 37C overnight, 23 nl of compounds at 15 concentrations (from 5-48 columns) or positive control (from 1 to 4 columns) were transferred to the assay plates using a Pintool station (Wako, San Diego, CA) into each well resulting in a final DMSO concentration of 0.76%. After 3hr incubation at 37C, 1 uL/well Supplemented Lysis buffer (diluted 100 fold blocking reagent in lysis buffer) (HTRF Phospho-H2A.X (S139) Assay kit from Cisbio US Inc., Bedford, MA) was added using a Flying Reagent Dispenser (FRD) (Aurora Discovery, CA). After 10sec spin at 1000 rpm in a plate centrifuge, the assay plates were incubated at room temperature for 30 min. Then followed by the addition of 1 uL/well detection buffer (containing a mixture of two antibodies, one labeled with cryptate, Anti pH2AX (S139)-K and another labeled with d2, Anti H2AX-d2) using FRD. After incubation at room temperature for 24 hr, the time resolved fluorescence at excitation 320 nm and emissions at 665 nm and 620 nm was measured using an Envision plate reader (PerkinElmer, Waltham, MA).
`O=[N+]([O-])c1cncn1CCN1CCOCC1`: the Potency entry is “inactive”.
As to `CC1=CCC(O)(C(C)C)CC1` (stereo not given), the Potency result was “inactive”.
Still for that read-out and setting: the entry for `CCCCOC(=O)CCC(C)=O` is “inactive”; for `FB(F)F` it is “inactive”.
For `CCOC(=O)c1ccccc1`, the Potency result was “inactive”.
Same read-out and setting: the entry for `C=CCCC(=O)O` is “inactive”.
Regarding `CC1(C)[C@@H]2CC[C@@]1(C)[C@H](O)C2`, the Potency entry is “inactive”.
Same read-out and setting: the entry for `C[C@@H]1CCC[C@H](C)N1` is “inactive”; for `CC(=O)c1ccccc1[N+](=O)[O-]` it is “inactive”.
The same measure, in the same setting: the entry for `O=S(=O)(O)c1cccc2ccccc12` is “inactive”; for `CC(C)C1CCC(O)CC1` (stereo not given) it is “inactive”; for `O=C(O)CNC(=O)c1ccccc1` it is “inactive”.
Turning to `COC(=O)C1=C(C)NC(C)=C(C(=O)OC(C)C)C1c1cccc2nonc12` (stereo not given), the Potency entry is “inactive”.
Still for that read-out and setting: the entry for `CCOC(=O)CCC(=O)OCC` is “inactive”; for `CCCO[Si](OCCC)(OCCC)OCCC` it is “inactive”.
The same measure, in the same setting: the entry for `[Ca+2]` is “inactive”; for `O=[N+]([O-])c1ccc(/C=N\O)o1` it is “inactive”; for `CC1=C(C/C=C(\C)CCC[C@H](C)CCC[C@H](C)CCCC(C)C)C(=O)c2ccccc2C1=O` it is “inactive”.
Still for that read-out and setting: the entry for `CC(=O)O[C@@]12CO[C@@H]1C[C@H](O)[C@@]1(C)C(=O)[C@H](O)C3=C(C)[C@@H](OC(=O)[C@H](O)[C@@H](NC(=O)OC(C)(C)C)c4ccccc4)C[C@@](O)([C@@H](OC(=O)c4ccccc4)[C@H]21)C3(C)C` is “inactive”.
Take `C1CCC2(CCCCO2)OC1`: the Potency entry was “inactive”.
In the case of `C[N+]1(CC2COC(c3ccccc3)(c3ccccc3)O2)CCCCC1` (stereo not given), the activation (H2AX phosphorylation) was -1.86% [at 31.6 µM].
Consider `CC(C)CC(C)(N)C#N` (stereo not given), for which the Potency entry was “inactive”.
Still for that read-out and setting: the entry for `CCC(=O)OCc1ccccc1` is “inactive”; for `CC(COc1ccccc1)NN` (stereo not given) it is “inactive”; for `CC12CCC(C(=O)C1=O)C2(C)C` (stereo not given) it is “inactive”.
For `Cc1ccccc1N=C(N)N=C(N)N`, the Potency result was “inactive”.
In the case of `CCCc1ncc(C[n+]2ccccc2C)c(N)n1`, the Potency result was “inactive”.
The same measure, in the same setting: the entry for `O=CN(CCO)CCO` is “inactive”; for `Cc1cccc(C)c1NC(=O)CC12CCCN1CCC2` it is “inactive”; for `Clc1cc(Cl)cc(Cl)c1` it is “inactive”.
On the same count and under the same terms, the entry for `CCN1CCOCC1` is “inactive”; for `c1ccc(Cc2ccccc2)cc1` it is “inactive”.
Same read-out and setting: the entry for `CN1CC(=O)N/C1=N/C(=O)Nc1cccc(Cl)c1` is “inactive”; for `COc1cc(C(=O)NCc2ccc(OCCN(C)C)cc2)cc(OC)c1OC` it is “inactive”.
In the case of `O=C(CO)[C@@H](O)[C@H](O)[C@H](O)CO`, the Potency entry was “inactive”.
The same measure, in the same setting: the entry for `CC(C)(C)C(=O)c1ccccc1` is “inactive”.
For `O=C(c1ccccc1)C1(O)CCCCC1`, the Potency entry was “inactive”.
As for `COCCOCC(OC)OC`, the Potency result was “inactive”.
Consider `CC(C)COC(=O)c1ccc(N)cc1`, for which the Potency result was “inactive”.
On the same count and under the same terms, the entry for `O=Cc1cccc(Br)c1` is “inactive”.
